According to PubChem BioAssay AID1159580 (chemical genetic matrix, 2015):
Where “and” joins values, the source holds several entries; their conditions need not be identical. Identical values can stand only once. Hit rate of the full screen: of about 5,500 compounds, about 2,000 (36%) were called active. Another 18% or so got no clear call; they are omitted. Rule as the data show it: active = normalized growth mostly below about 0.91 (no sharp cut-off); inconclusive = no clear call, values can overlap the other calls; inactive = mostly above about 0.92. The list shows a part of the results.

Assay: chemical genetic growth profiling, strain panel (AID 1159580);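 also: tested at 20 µM; growth read once vehicle control cultures reached saturation at 30 °C; 1 = growth at the plate median or of vehicle wells; lower values mean less growth of the strain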
Settings: S. cerevisiae deletion strains, growth OD

Measured: normalized growth

NC(=O)N/N=C\c1ccc([N+](=O)[O-])o1
inactive: locus YAL021C, strain ccr4, hits give low values 0.987 | locus YAL026C, strain drs2, hits give low values 0.988 | locus YAL030W, strain snc1, hits give low values 1 | locus YBL061C, strain skt5, hits give low values 0.997 | locus YBR009C, strain hhf1, hits give low values 0.978 | locus YBR021W, strain FUR4, hits give low values 1.02 | locus YBR023C, strain chs3, hits give low values 0.996 | locus YBR171W, strain sec66, hits give low values 1.01 | locus YBR229C, strain ROT2, hits give low values 0.997 | locus YBR231C, strain swc5, hits give low values 0.993 | locus YBR279W, strain paf1, hits give low values 0.995 | locus YCL011C, strain gbp2, hits give low values 0.986 | locus YCL016C, strain dcc1, hits give low values 0.992 | locus YCL029C, strain bik1, hits give low values 0.99 | locus YCL061C, strain MRC1, hits give low values 1.01 | locus YCL069W, strain vba3, hits give low values 1 | locus YCR088W, strain abp1, hits give low values 0.972 | locus YDL005C, strain med2, hits give low values 0.989 | locus YDL035C, strain GPR1, hits give low values 1.01 | locus YDL040C, strain nat1, hits give low values 0.995 | locus YDL074C, strain BRE1, hits give low values 1.08 | locus YDL101C, strain DUN1, hits give low values 0.993 | locus YDL134C, strain PPH21, hits give low values 1 | locus YDL185W, strain tfp1, hits give low values 0.963 | locus YDL192W, strain arf1, hits give low values 0.99 | locus YDR001C, strain nth1, hits give low values 0.991 | locus YDR069C, strain doa4, hits give low values 0.975 | locus YDR101C, strain arx1, hits give low values 0.977 | locus YDR137W, strain rgp1, hits give low values 1.04 | locus YDR159W, strain sac3, hits give low values 0.993 | locus YDR162C, strain NBP2, hits give low values 1.01 | locus YDR195W, strain ref2 0.967 | locus YDR297W, strain sur2, hits give low values 0.991 | locus YDR318W, strain mcm21, hits give low values 0.983 | locus YDR334W, strain swr1, hits give low values 0.992 | locus YDR335W, strain msn5, hits give low values 0.999 | locus YDR388W, hits give low values 0.984 | locus YDR392W, strain spt3, hits give low values 0.925 | locus YDR502C, strain sam2, hits give low values 0.978 | locus YEL003W, strain gim4, hits give low values 1 | locus YEL037C, strain rad23, hits give low values 1 | locus YEL061C, strain CIN8 (second series), hits give low values 1 | locus YEL061C, strain CIN8, hits give low values 1.02 | locus YER015W, strain faa2, hits give low values 0.962 | locus YER016W, strain bim1, hits give low values 0.968 | locus YER110C, hits give low values 0.966 | locus YER111C, strain swi4, hits give low values 1.01 | locus YER155C, strain BEM2 (second series), hits give low values 0.962 | locus YER155C, strain BEM2, hits give low values 0.994 | locus YER167W, strain BCK2, hits give low values 1 | locus YFR010W, strain ubp6, hits give low values 0.985 | locus YGL078C, strain dbp3, hits give low values 0.995 | locus YGL086W, strain mad1, hits give low values 0.971 | locus YGL167C, strain pmr1, hits give low values 0.994 | locus YGL173C, strain kem1, hits give low values 1.01 | locus YGL227W, strain vid30, hits give low values 1.01 | locus YGL240W, strain doc1, hits give low values 0.952 | locus YGL248W, strain PDE1, hits give low values 0.999 | locus YGL253W, strain hxk2, hits give low values 1.01 | locus YGR135W, strain pre9, hits give low values 0.989 | locus YGR229C, strain SMI1, hits give low values 1.07 | locus YGR252W, strain gcn5, hits give low values 0.951 | locus YHR013C, strain ard1, hits give low values 1.01 | locus YHR027C, strain rpn1, hits give low values 0.988 | locus YHR030C, strain SLT2, hits give low values 0.992 and 0.97 | locus YHR079C, strain IRE1 (second series), hits give low values 0.978 | locus YHR079C, strain IRE1, hits give low values 0.96 | locus YHR094C, strain hxt1, hits give low values 0.982 | locus YHR129C, strain ARP1, hits give low values 0.999 | locus YHR142W, strain chs7, hits give low values 1.02 | locus YHR200W, strain rpn10, hits give low values 0.989 | locus YIL066C, strain RNR3, hits give low values 1.01 | locus YIL073C, strain SPO22, hits give low values 0.975 | locus YIL125W, strain kgd1, hits give low values 0.983 | locus YIR030C, strain dcg1, hits give low values 0.989 | locus YJL092W, strain hpr5, hits give low values 0.997 | locus YJL095W, strain BCK1 (second series), hits give low values 0.992 | locus YJL095W, strain BCK1, hits give low values 0.985 and 0.968 | locus YJL115W, strain asf1, hits give low values 1.02 | locus YJL129C, strain trk1, hits give low values 1.05 | locus YJL134W, strain LCB3, hits give low values 1 | locus YJL154C, strain vps35, hits give low values 0.992 | locus YJL164C, strain tpk1, hits give low values 0.966 | locus YJL166W, strain qcr8, hits give low values 0.984 | locus YJL168C, strain set2, hits give low values 0.979 | locus YJL187C, strain SWE1 (second series), hits give low values 0.998 | locus YJL187C, strain SWE1, hits give low values 0.996 | locus YJR043C, strain POL32, hits give low values 0.977
